This is an account of results in PubChem BioAssay AID463173 (ICCB-Longwood Screening Facility, Harvard Medical School, 2010).

SMILES strings stand for the structures. The whole screen tested about 52,000 compounds, of which about 1,700 (3.3%) were called active. The list comes from a sample in which actives are over-represented; it also holds similar structures and randomly drawn compounds. A number with no mark means an inactive call. Cut-off read from the data, not from the text of the source: active = survival mostly below about 52% (no sharp cut-off); inactive = mostly above about 56%.

The test deals with Wild type. Description: S. aureus survival, RN4220 and DeltatarO strains – OD600, teichoic acid synthesis inhibitors, primary screen (AID 463173). The settings on record: S. aureus RN4220 wild type/DeltatarO growth, OD600, 18 h, hits give low values, screened at 18.75 µg/mL (by protocol).
Turning to `COC(=O)c1ccccc1NC(=O)CSc1nnc2cc(C)c3cc(C)cc(C)c3n12`, the survival was 72%.

For `CCCNC(=O)CCSc1nc(-c2ccc3c(c2)OCO3)cc(C(F)(F)F)n1`, the survival is 84%.

Take `Cc1nc(N2CCCC2)c2c(C(=O)N3CCN(c4cc(Cl)ccc4C)CC3)c(C)oc2n1`: the survival was 99%.

Regarding `Cc1cccc(-c2nc3c4ccccc4nc(NCCc4ccccc4)n3n2)c1`, the survival was 3% (active).

Turning to `Cc1ccc(Cn2c(Cc3ccccc3)nc3ccccc32)cc1`, the survival was -1% (active).

Consider `COc1ccc(NC(=O)C2=C(C)Nc3nc(SCc4ccc(Cl)cc4)nn3C2c2cccc(OC)c2OC)cc1` (stereo not given), for which the survival was 60%.

With `CCOC(=O)c1cccc(NC(=O)CCc2c(C)nn(-c3ccc(N4CCCCC4)nn3)c2C)c1`, the survival is 95%.

As for `Cc1ccc(Sc2c(C)nn(C(=O)COc3ccccc3Br)c2C)cc1`, the survival is 90%.

As for `O=Nc1c(O)n2c3c(cccc13)CCC2`, the survival was 124%.

For the molecule `CCCCC(=O)Nc1ccc(OCc2cc(=O)n3c(C)csc3n2)cc1`, the survival was 87%.

For the molecule `Clc1cccc(N2CCN(c3nc4ccccc4n4cnnc34)CC2)c1`, the survival was 70%.

On to `Cc1ccc(-c2cnc(NC(=O)CCC(=O)N3CCCCC3)n2C)cc1`, for which the survival is 110%.

Turning to `CC(=O)N1CCc2cc(S(=O)(=O)NC(CC(C)C)C(=O)NCCc3cccc(C)c3)ccc21` (stereo not given), the survival is 76%.

Consider `Cn1c(-c2ccccc2)cnc1NCc1ccccc1O`, for which the survival was 60%.

For the molecule `CN(C)CCN(Cc1ccco1)C(=O)c1cc2c(s1)-c1ccccc1OC2`, the survival was 70%.

Turning to `Cc1cc(Nc2cc(Cl)ccc2C)n2nc(-c3ccccc3)nc2n1`, the survival is 93%.

`C/C=C/C(=O)N1CCCC(c2nc(-c3cccc(OC)c3)no2)C1` (stereo not given): the survival was 95%.

Turning to `COc1cccc(NC(=O)CSc2nccn2C2CCCC2)c1`, the survival is 73%.

Consider `Cn1c(C(=O)NCc2ccc(Cl)cc2)cc2c(=O)n(C)c3ccccc3c21`, for which the survival was 120%.

For `CCOc1ccccc1NC(=O)CSc1nc2ccccc2nc1N1CCOCC1`, the survival was -11% (active).

For `CCOC(=O)c1ccccc1Nc1cc(C)nc2nc(-c3ccco3)nn12`, the survival is 133%.

Turning to `COc1ccc(C(=O)NCCn2cc(SCc3cccc(F)c3)c3ccccc32)cc1OC`, the survival is 68%.

`C=Cc1ccc(CN2C(=O)N(c3ccc(C)c(C)c3)S(=O)(=O)c3ccccc32)cc1`: the survival was 71%.

Take `CCn1c(CSc2ncccn2)nnc1SCC(=O)N1CCc2ccccc21`: the survival is 102%.

With `COc1ccc(Cn2c(SCC(=O)Nc3ccc(OC)cc3)nc3ccccc32)cc1`, the survival was 85%.

In the case of `CC(=O)c1ccc(NC(=O)c2cccc(NC(=O)N3CCSc4ncccc43)c2)cc1`, the survival is 55%.

`CC(C)N(Cc1ccccc1)C(=O)Cn1ncc2c3ccccc3n(Cc3ccccc3)c2c1=O`: the survival was 96%.

As for `Cc1ccc(CNC(=O)CCC(=O)N2Cc3ccccc3Oc3ncccc32)cc1`, the survival is 73%.

`Cc1cc(C)cc(-n2c(SCC(=O)N3CCc4ccccc43)nc3c([nH]c4ccccc43)c2=O)c1`: the survival is 14% (active).

Regarding `Cc1cccc(-c2nc3c4ccccc4n(Cc4cccc(Cl)c4)c(=O)n3n2)c1`, the survival was 113%.

With `O=C(NC1CCCCC1)c1ccc(CSc2nc3cccnc3n2Cc2ccc(F)cc2)cc1`, the survival is 19%.

As to `CC(=O)N1CCc2cc(Br)cc(S(=O)(=O)CCC(=O)N3CCN(c4cccc(C)c4C)CC3)c21`, the survival was 77%.

Turning to `CCS(=O)(=O)N1CCN(Cc2ccccc2)CC1`, the survival was 119%.

As for `CCCNC(=O)C1CCC(Cn2c(=O)c3sccc3n(CC(=O)NCc3cccc(OC)c3OC)c2=O)CC1` (stereo not given), the survival was 133%.

As for `O=C(Nc1ccc(F)cc1F)c1cccc2c1C(=O)N(C1CCCCC1)C2`, the survival was 94%.

On to `CCCCN1C(=O)CN(C2CCCCCC2)C(=O)C1c1ccc(OCC)c(OC)c1` (stereo not given), for which the survival was 78%.

`CCOC(=O)c1ccc(NC(=O)CC2Nc3cccc4cccc(c34)NC2=O)cc1` (stereo not given): the survival is -13% (active).

`COc1ccccc1OCCSc1ncnc2nc[nH]c12`: the survival is 105%.

As for `Nc1cccc(-c2cn3ccsc3n2)c1`, the survival was 55%.

For `CCn1cc(S(=O)(=O)c2cccc(Cl)c2)c(=O)c2cc(F)c(N3CCC(C)CC3)cc21`, the survival is 57%.

For the molecule `CC1CCN(C(=O)c2ccc3c(c2)OCCO3)CC1`, the survival is 105%.

As to `O=C(NCCc1nc2ccccc2n1CCCOc1ccc(Cl)cc1)C1CCCCC1`, the survival was 10% (active).

As for `CCOC(=O)c1[nH]c2ccccc2c1N=CN(C)C`, the survival is 104%.

In the case of `CCOC(=O)c1ccc(N2C(=O)c3n[nH]c(-c4ccco4)c3C2c2ccc(C)cc2)cc1` (stereo not given), the survival is 32%.

In the case of `COc1ccc2c(CNCc3cccs3)c(C(=O)O)n(Cc3ccccc3)c2c1`, the survival is 84%.

As for `COc1ccc(NC(=O)C2CCC(CNS(=O)(=O)c3cccc4nsnc34)CC2)cc1OC` (stereo not given), the survival is 87%.

As for `Cc1ccc(CNS(=O)(=O)c2ccc(C(=O)N(C)C)s2)cc1`, the survival was -6% (active).

On to `CCCOc1ccccc1C1C(C(=O)Nc2ccccc2)=C(C)Nc2nnnn21` (stereo not given), for which the survival is 134%.

Take `CCCCn1nc(NC(=O)c2cccc(Cl)c2)c2cc3ccccc3nc21`: the survival is 86%.

Take `CCCSc1nc2sc3c(c2c(=O)n1-c1ccccc1)CCC(C)C3` (stereo not given): the survival is 1% (active).

`O=S(=O)(c1ccccc1)c1nc(-c2cccs2)oc1N1CCCCC1`: the survival is 123%.

Turning to `Cc1ccc(NC(=O)CN2C(=O)c3ccccc3Sc3ccc(C(=O)N4CCCC4)cc32)cc1`, the survival is 64%.

For `CCOc1cccc(NC(=O)c2ccc(F)c(S(=O)(=O)N(CC)c3cccc(C)c3)c2)c1`, the survival is 82%.

On to `CNC(=O)C1CCC(Cn2c(=O)c3sccc3n(CC(=O)NCc3ccccc3)c2=O)CC1` (stereo not given), for which the survival was 0% (active).

In the case of `CN(Cc1ccccc1)S(=O)(=O)c1ccc(F)c(C(=O)Nc2cccc(Cl)c2Cl)c1`, the survival was 159%.

Turning to `CC1=C(C(=O)Nc2ccccc2)C(c2ccc(O)cc2)n2nc(SCc3ccccc3)nc2N1` (stereo not given), the survival was 115%.

With `COc1cccc(CNC(=O)c2ccc3c(c2)c(C)c(C)n3Cc2ccccc2)c1`, the survival was 72%.

In the case of `COc1cc(OC)cc(C(=O)Nc2ccc(S(=O)(=O)N3CCCCC3c3cccnc3)cc2)c1` (stereo not given), the survival is 71%.

As to `Cc1cccc(C(=O)Nc2nnc(S(=O)(=O)N(C)Cc3ccccc3)s2)c1`, the survival is 29%.

With `Cc1cc2c(cc(C(=O)OC(C(=O)NCC3CCCO3)C(C)C)n2C)o1` (stereo not given), the survival was 120%.

On to `Cc1cccc(NC(=O)c2cc3c(C)nn(-c4ccccc4)c3s2)c1`, for which the survival was -2% (active).

`CCCCCn1c(CCCNC(=O)c2cccc(C)c2)nc2ccccc21`: the survival is 50%.

For `CC(C)N(Cc1ccccc1)C(=O)CN1C(=O)CSc2ccc(S(=O)(=O)N3CCCC3)cc21`, the survival is 100%.

For `O=C(c1ccc2c(Cl)c3c(nc2c1)CCCC3)N1CCN(c2cccc(Cl)c2)CC1`, the survival is 62%.

`CC(=O)N1N=C(c2ccccc2)CC1c1ccccc1` (stereo not given): the survival is 104%.

Turning to `Cc1ccc(CNC(=O)CSc2nc3n[nH]c(C)c3c(=N)n2-c2ccccc2Cl)cc1`, the survival is 83%.

For `CCn1c(C(=O)NCc2cc(Br)ccc2OC)cc2oc3ccccc3c21`, the survival is 78%.

On to `O=S(=O)(Nc1ccc(Br)cc1)c1ccc2nc(-c3ccccc3)[nH]c2c1`, for which the survival was -3% (active).

On to `COc1cccc(CNC(=O)c2cc(S(=O)(=O)N3CCCCC3)cn2C)c1`, for which the survival was -2% (active).

`CC1CCN(CC(=O)N2CCCc3c2c(=O)oc2ccc(OCc4ccccc4)cc32)CC1`: the survival is 86%.

Take `Cc1cn2c(=O)cc(COC(=O)c3ccc(NC(=O)c4ccc(C(C)(C)C)cc4)cc3)nc2s1`: the survival was -3% (active).

Consider `CCc1ccc(S(=O)(=O)NCc2cccn2Cc2cccc(C)c2)cc1`, for which the survival is 71%.

In the case of `COCCn1ccc2c(OCC(=O)Nc3cccc(OC)c3)cccc2c1=O`, the survival is 90%.

Take `Cc1ccc(N(CC(=O)Nc2ccc(Br)c(C)c2)S(=O)(=O)c2cccs2)cc1`: the survival is 82%.

As for `Cc1c(Cl)cccc1NC(=O)Cn1nnc(-c2nc(-c3ccccc3)no2)c1N`, the survival is 55%.

Consider `COc1ccc2cc(C(=O)NCc3ccc4c(c3)CCN4C(=O)c3ccc(C)cc3)[nH]c2c1`, for which the survival is 84%.

`COc1cc(Cl)c(C)cc1NC(=O)CSCc1nc(-c2ccc(OC)c(OC)c2)no1`: the survival was 73%.

In the case of `COCCNC(=O)c1sc2ncccc2c1-n1c(C)ccc1C`, the survival was 88%.

`CCc1ccc(OCCn2c(C3CC(=O)N(Cc4ccc(F)cc4)C3)nc3ccccc32)cc1` (stereo not given): the survival is -14% (active).

On to `O=C(Nc1ccc(F)cc1F)c1cc(CN2CCOCC2)on1`, for which the survival was 69%.

On to `COCCn1c(CNC(=O)c2ccccc2C)nc2cccnc21`, for which the survival is 69%.

For `CCOC(=O)c1c(S(=O)(=O)N2CCC(C(=O)Nc3ccc(C)cn3)CC2)c(C)n(C)c1C`, the survival was 70%.

As for `CCN(CC)c1nc2c(S(=O)(=O)c3ccccc3)nnn2c2ccc(Cl)cc12`, the survival is 9% (active).

For the molecule `COc1cccc(CNS(=O)(=O)c2cnc(N)nc2)c1`, the survival is 57%.

With `CCOC(=O)c1cnc2c(C)c(C)ccc2c1NCCCCCO`, the survival is 110%.

In the case of `COc1ccc(Cn2c(CNS(=O)(=O)c3ccc(C)c(C)c3)nc3cccnc32)cc1`, the survival was -1% (active).

In the case of `CCc1ccc(-c2cc(C)no2)cc1S(=O)(=O)Nc1ccc(C)cn1`, the survival was 14% (active).

On to `CCc1ccc(NCc2cc3cc(OC)c(OC)cc3n(CC(=O)Nc3cc(C)ccc3C)c2=O)cc1`, for which the survival was 63%.

In the case of `CN(Cc1ccccc1)C(=O)CSc1c2c(nc3ccc(Cl)cc13)CCCC2`, the survival was 0% (active).

Turning to `CCCNC(=O)Cn1nc(-c2ccc(C)cc2)c2cnc3ccc(CC)cc3c21`, the survival was 10% (active).

In the case of `CN(C)C(=O)Cn1c2[n+](c3ccccc31)CC(O)CS2` (stereo not given), the survival is 103%.

As for `Cc1cccc(C(=O)N2CCc3cc(CNC(=O)c4cc5ccccc5[nH]4)ccc32)c1`, the survival was 72%.

On to `O=C(NCC(c1ccco1)S(=O)(=O)c1cccs1)c1ccc(C(F)(F)F)cc1` (stereo not given), for which the survival is 83%.

Turning to `COc1ccc(-c2nc(CN3CCC(C(=O)NCCCOC(C)C)CC3)c(C)o2)cc1OC`, the survival was 80%.

Consider `Cc1cc(C)c(S(=O)(=O)N2CCN(Cc3nc4ccc(C)cc4o3)CC2)c(C)c1`, for which the survival was 73%.
